Key:
Assay in all cases: log2 ratio of Biotin-Ahx-Ub-VS probe labelling (fragment/DMSO); higher = less target engagement (more negative = stronger competition), active = hit call of the paper (q ≤ 0.05, log2 ratio ≤ -1)
Conditions in all cases: compound concentration: 200 uM; treatment time: 3 h
USP42 = target: T1, USP42 (UniProt Q9H9J4)
T1 sequence (whole entry): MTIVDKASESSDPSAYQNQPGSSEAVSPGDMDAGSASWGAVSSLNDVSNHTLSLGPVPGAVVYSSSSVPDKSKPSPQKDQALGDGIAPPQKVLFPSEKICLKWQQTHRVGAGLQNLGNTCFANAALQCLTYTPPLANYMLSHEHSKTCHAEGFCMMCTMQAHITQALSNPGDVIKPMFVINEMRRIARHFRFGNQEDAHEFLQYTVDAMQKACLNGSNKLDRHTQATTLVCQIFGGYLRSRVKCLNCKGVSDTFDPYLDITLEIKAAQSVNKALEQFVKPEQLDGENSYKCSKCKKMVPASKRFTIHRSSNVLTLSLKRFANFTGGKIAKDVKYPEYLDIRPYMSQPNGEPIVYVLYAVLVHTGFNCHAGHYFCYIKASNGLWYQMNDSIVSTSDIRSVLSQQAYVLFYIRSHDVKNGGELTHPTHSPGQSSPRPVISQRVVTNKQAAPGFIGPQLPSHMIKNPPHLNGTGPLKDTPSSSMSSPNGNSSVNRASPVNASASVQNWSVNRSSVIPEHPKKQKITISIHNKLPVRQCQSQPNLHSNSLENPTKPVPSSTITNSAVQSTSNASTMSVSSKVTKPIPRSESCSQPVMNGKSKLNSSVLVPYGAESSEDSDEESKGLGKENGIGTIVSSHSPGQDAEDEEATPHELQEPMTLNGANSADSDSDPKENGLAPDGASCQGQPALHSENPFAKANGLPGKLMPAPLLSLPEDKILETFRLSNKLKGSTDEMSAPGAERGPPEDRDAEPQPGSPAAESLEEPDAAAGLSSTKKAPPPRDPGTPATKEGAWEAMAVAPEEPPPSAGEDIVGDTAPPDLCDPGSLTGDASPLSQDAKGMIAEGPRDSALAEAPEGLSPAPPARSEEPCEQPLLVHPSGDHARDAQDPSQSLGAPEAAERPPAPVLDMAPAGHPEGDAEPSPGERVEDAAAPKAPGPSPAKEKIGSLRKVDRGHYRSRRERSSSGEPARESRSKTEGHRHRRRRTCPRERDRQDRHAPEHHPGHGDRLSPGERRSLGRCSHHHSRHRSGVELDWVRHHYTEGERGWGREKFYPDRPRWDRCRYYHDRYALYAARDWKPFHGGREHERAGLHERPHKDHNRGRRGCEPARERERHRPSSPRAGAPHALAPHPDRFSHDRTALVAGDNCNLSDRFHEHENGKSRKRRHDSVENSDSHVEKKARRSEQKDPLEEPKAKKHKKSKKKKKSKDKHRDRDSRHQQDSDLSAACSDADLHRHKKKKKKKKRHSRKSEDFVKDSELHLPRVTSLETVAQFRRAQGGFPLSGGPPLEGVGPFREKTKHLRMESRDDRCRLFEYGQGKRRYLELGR
Summary of the method: (§1)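 Using Biotin-Ahx-Ub-VS at 0.5 µM final for 1 h, DUBs were labelled in HEK293T lysate (495 µg per sample) that had first been treated in triplicate with fragment at 200 µM or vehicle for 3 h. NeutrAvidin enrichment, LysC and trypsin digestion and diaPASEF LC-MS/MS followed. Spectronaut label-free quantities were global-median-normalised. Values are average log2 fragment/vehicle ratios by unpaired t-test, using proteins with ≥2 unique peptides.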

USP46 = USP46 (UniProt P62068)
Summary of the method: as §1

USP47 = target: T2, USP47 (UniProt Q96K76)
T2 sequence (whole entry): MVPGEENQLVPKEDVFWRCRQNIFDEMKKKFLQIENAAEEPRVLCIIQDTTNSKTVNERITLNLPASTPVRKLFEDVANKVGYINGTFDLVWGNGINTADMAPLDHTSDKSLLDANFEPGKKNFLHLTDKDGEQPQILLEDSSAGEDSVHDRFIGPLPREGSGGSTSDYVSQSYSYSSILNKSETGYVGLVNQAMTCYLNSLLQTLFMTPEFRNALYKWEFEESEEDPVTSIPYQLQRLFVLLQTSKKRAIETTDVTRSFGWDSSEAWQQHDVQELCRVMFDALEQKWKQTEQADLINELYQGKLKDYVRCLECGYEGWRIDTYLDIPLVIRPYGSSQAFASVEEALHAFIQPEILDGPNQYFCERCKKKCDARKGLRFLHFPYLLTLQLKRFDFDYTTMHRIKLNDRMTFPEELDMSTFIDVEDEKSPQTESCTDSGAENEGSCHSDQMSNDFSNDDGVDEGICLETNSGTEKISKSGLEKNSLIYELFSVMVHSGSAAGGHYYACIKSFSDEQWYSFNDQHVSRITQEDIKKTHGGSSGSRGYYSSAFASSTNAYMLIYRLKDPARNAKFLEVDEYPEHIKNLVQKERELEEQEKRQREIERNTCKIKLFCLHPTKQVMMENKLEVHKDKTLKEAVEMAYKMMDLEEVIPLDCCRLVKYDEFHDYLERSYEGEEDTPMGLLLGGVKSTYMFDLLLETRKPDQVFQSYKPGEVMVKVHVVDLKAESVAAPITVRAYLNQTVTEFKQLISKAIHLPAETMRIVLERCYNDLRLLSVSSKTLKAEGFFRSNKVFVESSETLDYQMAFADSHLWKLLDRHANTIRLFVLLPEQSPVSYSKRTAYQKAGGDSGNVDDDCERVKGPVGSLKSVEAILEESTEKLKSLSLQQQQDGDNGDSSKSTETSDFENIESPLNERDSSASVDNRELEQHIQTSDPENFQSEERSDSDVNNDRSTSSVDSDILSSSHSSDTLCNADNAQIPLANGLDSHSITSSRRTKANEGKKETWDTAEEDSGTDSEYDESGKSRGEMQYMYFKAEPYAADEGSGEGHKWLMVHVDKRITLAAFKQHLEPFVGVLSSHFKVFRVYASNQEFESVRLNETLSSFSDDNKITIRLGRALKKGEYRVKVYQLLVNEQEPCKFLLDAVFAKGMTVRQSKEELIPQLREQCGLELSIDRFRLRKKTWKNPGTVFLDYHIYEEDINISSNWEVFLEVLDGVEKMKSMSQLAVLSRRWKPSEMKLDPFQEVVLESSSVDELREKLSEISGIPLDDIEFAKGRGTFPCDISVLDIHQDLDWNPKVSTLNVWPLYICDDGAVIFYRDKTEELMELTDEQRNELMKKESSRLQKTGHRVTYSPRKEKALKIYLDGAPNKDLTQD
Summary of the method: as §1

USP48 = target: T3, USP48 (UniProt Q86UV5)
T3 sequence (whole entry): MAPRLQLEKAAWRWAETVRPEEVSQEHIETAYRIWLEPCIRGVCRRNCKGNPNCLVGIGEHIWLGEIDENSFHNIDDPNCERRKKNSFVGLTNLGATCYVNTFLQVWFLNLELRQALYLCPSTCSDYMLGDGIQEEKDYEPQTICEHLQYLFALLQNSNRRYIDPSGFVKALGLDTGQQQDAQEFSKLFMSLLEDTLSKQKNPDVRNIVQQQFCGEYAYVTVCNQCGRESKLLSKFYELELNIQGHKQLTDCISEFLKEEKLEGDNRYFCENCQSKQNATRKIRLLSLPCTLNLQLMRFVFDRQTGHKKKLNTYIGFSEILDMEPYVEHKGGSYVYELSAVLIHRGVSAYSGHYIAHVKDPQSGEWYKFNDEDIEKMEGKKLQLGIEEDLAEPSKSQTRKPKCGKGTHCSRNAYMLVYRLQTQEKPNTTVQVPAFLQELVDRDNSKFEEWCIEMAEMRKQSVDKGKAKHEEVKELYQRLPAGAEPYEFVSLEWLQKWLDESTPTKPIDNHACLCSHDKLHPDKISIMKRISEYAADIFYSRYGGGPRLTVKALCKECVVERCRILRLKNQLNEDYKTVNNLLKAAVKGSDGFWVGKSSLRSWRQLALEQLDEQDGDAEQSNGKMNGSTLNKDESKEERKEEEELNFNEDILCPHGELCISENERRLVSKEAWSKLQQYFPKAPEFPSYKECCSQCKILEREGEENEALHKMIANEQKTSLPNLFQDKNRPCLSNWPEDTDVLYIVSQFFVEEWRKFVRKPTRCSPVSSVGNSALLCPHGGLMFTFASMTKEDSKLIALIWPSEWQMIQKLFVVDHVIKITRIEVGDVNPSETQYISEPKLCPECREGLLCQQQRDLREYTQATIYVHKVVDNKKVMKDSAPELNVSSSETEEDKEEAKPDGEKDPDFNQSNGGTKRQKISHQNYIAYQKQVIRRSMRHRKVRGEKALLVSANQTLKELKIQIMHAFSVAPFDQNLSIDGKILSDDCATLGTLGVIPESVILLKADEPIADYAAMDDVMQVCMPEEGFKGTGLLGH
Summary of the method: as §1

USP5 = target: T4, USP5 (UniProt P45974)
T4 sequence (whole entry): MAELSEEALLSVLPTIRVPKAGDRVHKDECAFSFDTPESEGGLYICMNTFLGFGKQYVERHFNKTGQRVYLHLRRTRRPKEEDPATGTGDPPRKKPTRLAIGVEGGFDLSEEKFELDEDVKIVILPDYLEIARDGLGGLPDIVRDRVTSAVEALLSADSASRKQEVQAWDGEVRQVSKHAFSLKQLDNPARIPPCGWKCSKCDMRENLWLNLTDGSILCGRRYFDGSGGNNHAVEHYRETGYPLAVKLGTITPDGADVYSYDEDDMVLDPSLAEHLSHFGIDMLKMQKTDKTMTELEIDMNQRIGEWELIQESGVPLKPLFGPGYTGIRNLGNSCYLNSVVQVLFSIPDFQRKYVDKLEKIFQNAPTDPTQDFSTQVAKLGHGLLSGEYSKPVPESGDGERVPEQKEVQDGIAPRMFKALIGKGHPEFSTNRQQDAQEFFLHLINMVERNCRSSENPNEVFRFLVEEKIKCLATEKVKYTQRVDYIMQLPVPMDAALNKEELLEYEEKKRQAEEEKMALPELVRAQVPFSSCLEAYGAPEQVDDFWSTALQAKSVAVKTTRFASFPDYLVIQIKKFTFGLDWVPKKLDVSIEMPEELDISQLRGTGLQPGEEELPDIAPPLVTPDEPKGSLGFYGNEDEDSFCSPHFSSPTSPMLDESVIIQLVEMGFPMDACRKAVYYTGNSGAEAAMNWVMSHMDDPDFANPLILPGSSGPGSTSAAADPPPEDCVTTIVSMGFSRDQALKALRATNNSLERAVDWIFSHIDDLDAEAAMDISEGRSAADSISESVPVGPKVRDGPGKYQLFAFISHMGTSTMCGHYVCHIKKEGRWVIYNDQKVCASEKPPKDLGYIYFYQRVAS
Summary of the method: as §1

USP54 = USP54 (UniProt Q70EL1)
Summary of the method: as §1

USP7 = USP7 (UniProt Q93009)
Summary of the method: as §1

USP8 = target: T5, USP8 (UniProt P40818)
T5 sequence (whole entry): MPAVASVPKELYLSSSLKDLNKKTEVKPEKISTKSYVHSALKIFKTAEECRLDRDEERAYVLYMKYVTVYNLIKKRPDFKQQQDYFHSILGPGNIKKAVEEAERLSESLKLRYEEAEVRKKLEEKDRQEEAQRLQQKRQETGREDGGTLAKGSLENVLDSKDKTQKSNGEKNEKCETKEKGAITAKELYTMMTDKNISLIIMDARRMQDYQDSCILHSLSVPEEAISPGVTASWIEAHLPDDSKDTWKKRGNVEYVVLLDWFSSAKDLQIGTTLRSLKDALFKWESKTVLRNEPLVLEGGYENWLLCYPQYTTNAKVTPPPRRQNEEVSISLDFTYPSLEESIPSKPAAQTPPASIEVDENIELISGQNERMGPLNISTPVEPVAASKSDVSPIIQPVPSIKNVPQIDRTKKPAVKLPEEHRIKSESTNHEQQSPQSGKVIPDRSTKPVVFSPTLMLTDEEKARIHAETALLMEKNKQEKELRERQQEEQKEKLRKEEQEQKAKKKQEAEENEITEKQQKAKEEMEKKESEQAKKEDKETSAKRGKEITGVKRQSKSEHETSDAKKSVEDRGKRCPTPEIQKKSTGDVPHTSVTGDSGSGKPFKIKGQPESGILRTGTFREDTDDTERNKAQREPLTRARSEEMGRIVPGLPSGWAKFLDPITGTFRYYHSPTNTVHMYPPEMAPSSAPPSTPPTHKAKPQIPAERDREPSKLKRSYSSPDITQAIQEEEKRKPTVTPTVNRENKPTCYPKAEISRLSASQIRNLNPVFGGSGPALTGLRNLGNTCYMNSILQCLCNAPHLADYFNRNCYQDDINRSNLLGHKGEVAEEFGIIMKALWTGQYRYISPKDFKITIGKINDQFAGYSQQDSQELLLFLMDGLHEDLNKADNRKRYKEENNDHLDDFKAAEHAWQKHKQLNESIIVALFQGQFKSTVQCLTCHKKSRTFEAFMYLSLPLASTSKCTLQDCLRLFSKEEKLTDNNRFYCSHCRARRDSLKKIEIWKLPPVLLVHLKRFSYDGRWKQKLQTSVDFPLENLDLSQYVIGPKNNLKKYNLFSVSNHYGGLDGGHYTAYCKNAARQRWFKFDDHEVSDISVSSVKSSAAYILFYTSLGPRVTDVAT
Summary of the method: as §1

Measured: log2 ratio of Biotin-Ahx-Ub-VS probe labelling

Sequence of USP7 (Q93009 whole entry, looked up): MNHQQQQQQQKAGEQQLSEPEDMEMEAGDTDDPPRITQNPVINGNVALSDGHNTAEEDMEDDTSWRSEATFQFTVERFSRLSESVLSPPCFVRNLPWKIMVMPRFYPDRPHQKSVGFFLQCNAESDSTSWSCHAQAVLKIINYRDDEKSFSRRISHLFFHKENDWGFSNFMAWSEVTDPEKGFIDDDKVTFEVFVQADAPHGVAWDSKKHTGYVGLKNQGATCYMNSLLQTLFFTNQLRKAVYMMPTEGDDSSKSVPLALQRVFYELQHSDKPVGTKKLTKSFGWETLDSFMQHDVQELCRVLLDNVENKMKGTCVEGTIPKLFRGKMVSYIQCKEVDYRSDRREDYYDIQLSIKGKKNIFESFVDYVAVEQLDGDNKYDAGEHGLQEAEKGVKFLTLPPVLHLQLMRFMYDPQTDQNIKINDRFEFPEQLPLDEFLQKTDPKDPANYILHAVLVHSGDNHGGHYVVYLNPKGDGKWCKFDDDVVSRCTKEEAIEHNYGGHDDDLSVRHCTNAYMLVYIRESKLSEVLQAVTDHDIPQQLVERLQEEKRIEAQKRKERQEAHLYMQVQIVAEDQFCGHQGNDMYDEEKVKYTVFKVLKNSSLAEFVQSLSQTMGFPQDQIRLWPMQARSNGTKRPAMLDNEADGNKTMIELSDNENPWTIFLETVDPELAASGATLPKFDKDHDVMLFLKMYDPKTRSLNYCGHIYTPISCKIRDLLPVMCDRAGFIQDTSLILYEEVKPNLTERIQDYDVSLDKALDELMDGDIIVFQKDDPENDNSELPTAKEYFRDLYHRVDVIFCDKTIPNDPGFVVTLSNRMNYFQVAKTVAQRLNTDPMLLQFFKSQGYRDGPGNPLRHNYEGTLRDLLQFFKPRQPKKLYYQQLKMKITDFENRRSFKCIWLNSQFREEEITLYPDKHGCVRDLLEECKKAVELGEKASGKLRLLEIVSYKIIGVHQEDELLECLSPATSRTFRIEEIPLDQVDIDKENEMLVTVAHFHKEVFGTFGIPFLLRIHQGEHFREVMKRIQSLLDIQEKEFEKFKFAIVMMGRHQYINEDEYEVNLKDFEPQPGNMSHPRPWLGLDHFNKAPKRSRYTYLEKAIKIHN
Sequence of USP46 (P62068 whole entry): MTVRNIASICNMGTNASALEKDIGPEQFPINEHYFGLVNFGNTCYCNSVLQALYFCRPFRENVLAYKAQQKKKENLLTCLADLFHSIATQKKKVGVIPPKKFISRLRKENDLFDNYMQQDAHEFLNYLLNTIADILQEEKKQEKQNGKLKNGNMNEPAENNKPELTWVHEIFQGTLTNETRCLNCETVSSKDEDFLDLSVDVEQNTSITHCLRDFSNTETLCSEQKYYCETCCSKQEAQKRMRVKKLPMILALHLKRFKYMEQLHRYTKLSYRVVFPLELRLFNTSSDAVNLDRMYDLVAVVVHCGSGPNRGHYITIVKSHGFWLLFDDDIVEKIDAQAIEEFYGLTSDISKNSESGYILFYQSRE
Sequence of USP54 (Q70EL1 whole entry): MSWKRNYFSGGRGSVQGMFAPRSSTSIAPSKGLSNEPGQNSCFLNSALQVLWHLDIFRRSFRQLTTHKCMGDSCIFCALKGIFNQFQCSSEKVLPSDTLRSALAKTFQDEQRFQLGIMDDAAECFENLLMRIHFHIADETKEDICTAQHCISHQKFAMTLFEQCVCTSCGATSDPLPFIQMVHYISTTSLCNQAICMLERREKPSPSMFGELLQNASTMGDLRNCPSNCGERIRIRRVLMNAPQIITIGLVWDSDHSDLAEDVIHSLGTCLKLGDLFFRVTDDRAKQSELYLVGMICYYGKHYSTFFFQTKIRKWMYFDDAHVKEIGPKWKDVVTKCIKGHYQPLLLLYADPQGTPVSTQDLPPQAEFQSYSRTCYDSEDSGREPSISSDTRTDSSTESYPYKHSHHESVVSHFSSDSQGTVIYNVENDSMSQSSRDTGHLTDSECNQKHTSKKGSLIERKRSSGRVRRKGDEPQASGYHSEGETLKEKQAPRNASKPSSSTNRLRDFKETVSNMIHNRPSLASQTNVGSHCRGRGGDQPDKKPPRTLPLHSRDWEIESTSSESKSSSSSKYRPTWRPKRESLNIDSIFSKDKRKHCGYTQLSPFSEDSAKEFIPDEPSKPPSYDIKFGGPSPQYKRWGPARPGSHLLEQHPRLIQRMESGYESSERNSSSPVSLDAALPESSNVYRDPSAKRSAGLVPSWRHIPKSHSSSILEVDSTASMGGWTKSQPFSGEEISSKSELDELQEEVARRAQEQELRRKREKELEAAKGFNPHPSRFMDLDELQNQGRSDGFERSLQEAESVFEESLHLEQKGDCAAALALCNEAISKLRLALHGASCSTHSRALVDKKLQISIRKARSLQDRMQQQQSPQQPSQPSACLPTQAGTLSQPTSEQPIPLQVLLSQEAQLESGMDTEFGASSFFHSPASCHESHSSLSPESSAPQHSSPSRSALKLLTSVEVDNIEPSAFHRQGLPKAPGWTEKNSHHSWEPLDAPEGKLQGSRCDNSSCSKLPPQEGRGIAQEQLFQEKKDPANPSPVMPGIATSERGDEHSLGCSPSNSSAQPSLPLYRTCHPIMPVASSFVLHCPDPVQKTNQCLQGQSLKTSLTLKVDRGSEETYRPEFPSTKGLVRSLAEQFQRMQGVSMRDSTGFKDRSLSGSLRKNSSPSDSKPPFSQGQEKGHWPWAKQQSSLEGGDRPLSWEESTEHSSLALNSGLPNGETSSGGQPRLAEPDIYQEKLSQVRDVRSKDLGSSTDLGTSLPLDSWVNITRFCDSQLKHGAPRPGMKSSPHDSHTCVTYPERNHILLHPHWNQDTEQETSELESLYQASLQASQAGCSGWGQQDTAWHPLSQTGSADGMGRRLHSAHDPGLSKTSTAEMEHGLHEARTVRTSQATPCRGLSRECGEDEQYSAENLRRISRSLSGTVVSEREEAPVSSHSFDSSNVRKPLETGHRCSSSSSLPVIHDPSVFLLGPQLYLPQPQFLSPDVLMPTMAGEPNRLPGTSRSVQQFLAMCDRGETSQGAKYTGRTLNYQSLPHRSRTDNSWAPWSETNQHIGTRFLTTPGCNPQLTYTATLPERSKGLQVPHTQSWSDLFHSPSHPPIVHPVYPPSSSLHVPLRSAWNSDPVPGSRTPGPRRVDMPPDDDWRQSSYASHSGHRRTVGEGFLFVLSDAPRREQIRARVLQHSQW

Cc1cc(C2CCCN2C(=O)CCl)nn1C.Cl (stereo not drawn)
inactive: USP42 0.512 | USP46 -0.144 | USP47 -0.308 | USP48 -0.159 | USP5 -0.0636 | USP54 -0.39 | USP7 -0.329 | USP8 -0.274
